A selection: hits, their analogues and other compounds. The true share with any hit is near 17%.
HT1080 IDH1KD tx: qHTS for induction of synthetic lethality in tumor cells producing 2HG: qHTS for the HT-1080-IDH1KD cell line; actives 2% (n = 360,000); Potency, µM (top dose mostly 46.1 µM), hits mostly cytotoxic; HT-1080 IDH1 knockdown viability, ATP luminescence, 48 h; AID 686971, 2013
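Luminescent ATP read-out (CellTiter-Glo, 10 min at room temperature) after 48 h compound exposure at 37 °C gave viability of IDH1-knockdown HT-1080 cells. Activity was normalised to DMSO and cell-free wells, then fitted as concentration-response curves.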
HT1080-NT tox: qHTS for induction of synthetic lethality in tumor cells producing 2HG: qHTS for the HT-1080-NT fibrosarcoma cell line. HT-1080-NT fibrosarcoma viability, CellTiter-Glo ATP luminescence, 48 h. Potency, µM (top dose mostly 46.1 µM), actives largely listed as cytotoxic. actives 1.6% (n = 360,000). AID 686970, 2013;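 also: NT is the 2HG producing partner of a matched IDH1 knockdown line; nearly all actives have a fitted effect of over 55% in size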
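HT-1080-NT; 750 cells/well; 5% FBS RPMI; 48 h compound, 37 degrees C; CellTiter-Glo luminescence; curve fitting and curve-class assignment.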
HepG2 viability: qHTS for Inhibitors of TGF-b: Cytotox Counterscreen; HepG2 CAGA-GFP viability, ATP luminescence, 18 h; Potency, µM (series often up to 46.1 µM), most hits filed as cytotoxic; actives 0.76% (n = 410,000); AID 588856, 2011
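CellTiter-Glo luminescence gave cytotoxicity after 18 hours at 37 degrees C. The cells were HepG2 CAGA-GFP in 1% FBS DMEM, stimulated with 500 pg/mL TGF-beta after compound addition. %Activity was normalised to no-cell wells (complete cell-killing) and DMSO (no toxicity), and curves were fitted and classified.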
TDP1 cell noCPT: qHTS for Inhibitors of human tyrosyl-DNA phosphodiesterase 1 (TDP1): qHTS in cells in absence of CPT. DT40 Tdp1-/- hTDP1 cells, no CPT, ATP luminescence, 48 h. Potency, µM (titrated, usually from 46.2 µM), actives largely listed as inhibitors. actives 15% (n = 420,000); also: nearly all actives have a fitted effect of over 55% in size
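No-CPT arm: Tdp1-/-;hTDP1 DT40 cells (400/well) plus compounds, incubated ≥48 hr at 37 °C. Readout CellTiter-Glo luminescence.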
TDP1 cell CPT: qHTS for Inhibitors of human tyrosyl-DNA phosphodiesterase 1 (TDP1): qHTS in cells in presence of CPT; chicken DT40 Tdp1-/-;hTDP1 cells + 20 nM CPT, ATP luminescence, 48 h; Potency, µM (top dose mostly 46.2 µM), usual class: inhibitors; actives 12% (n = 420,000); AID 686979, 2013; also: nearly all actives have a fitted effect of over 55% in size
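Cell growth measured by CellTiter-Glo luminescence after a minimum 48 h, 37 C compound exposure with 20 nM CPT in Tdp1-knockout DT40 cells stably expressing hTDP1, seeded 400/well; qHTS titration format.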
TGFb SMAD3 inh: qHTS for Inhibitors of TGF-b; Potency, µM (doses to about 46.1 µM), hits mostly inhibitors; actives 1.2% (n = 410,000); HepG2 CAGA-GFP TGF-b/SMAD3 reporter, GFP fluorescence, 18 h; TGF-beta stimulated, 500 pg/mL final; AID 588855, 2011; also: nearly all actives have a fitted effect of over 65% in size
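TGF-beta reporter screen: HEPG2 CAGA-GFP, 1% FBS, 500 pg/mL TGF-beta final, 18 h; per-cell GFP summed per well; curves fitted and categorized by class.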
Each line names hits and unclear results; the compound was inactive in the other large screens. Calls follow the shape of the dose curve; as a rule, active = well fitted curve in the direction sought with a large enough effect; inconclusive = small, poorly fitted or top-dose-only effect, or another doubt; inactive = no such curve, though single readings can be large; an effect the other way counts as inactive or inconclusive.

COc1ccc(-c2noc(N3CCC(C(=O)Nc4ccc(OC)cc4OC)CC3)n2)cc1	TDP1 cell noCPT inconclusive, TDP1 cell CPT inconclusive
O=C(c1ccc([N+](=O)[O-])cc1)N1CCN(c2cccc3[nH]ccc23)CC1	TDP1 cell noCPT inconclusive
C/C(=N\N(c1ccccc1)c1ccccc1)c1ccco1	none
COc1cccc(OCCn2cc(C(=O)c3ccco3)c3ccccc32)c1	HT1080 IDH1KD tx inconclusive, TDP1 cell noCPT 16µM, TDP1 cell CPT 16µM, TGFb SMAD3 inh inconclusive
N#Cc1cc2c(nc1SCc1ccccc1)CCCCC2	TDP1 cell noCPT 21µM, TDP1 cell CPT 18µM
COc1cc(/C=C/C(=O)OC2CC3CCC2(C)C3(C)C)ccc1O (stereo not drawn)	HT1080 IDH1KD tx inconclusive, TDP1 cell noCPT 16.4µM, TDP1 cell CPT 18.4µM, TGFb SMAD3 inh inconclusive
COc1ccc(CN(C)C(=O)c2cccc(NC(=O)CC3SC(N4CCCCC4)=NC3=O)c2)c(OC)c1 (stereo not drawn)	HT1080-NT tox inconclusive, TDP1 cell noCPT 5.2µM, TDP1 cell CPT 5.2µM
CN1c2ccccc2C(C)(C)C12CC(c1ccc(S(=O)(=O)N3CCCCC3)cc1)=NO2 (stereo not drawn)	TDP1 cell noCPT 21µM, TDP1 cell CPT inconclusive
O=C(c1ccco1)N1CCN(CC(=O)N2CCCc3c2c(=O)oc2ccc(O)cc32)CC1	none
CC1CCN(C2CC(=O)N(c3ccccc3)C2=O)CC1 (stereo not drawn)	TDP1 cell CPT 21µM
COc1ccc(NC(=O)CN(C)C(=O)c2ccc(NS(=O)(=O)c3ccc4[nH]c(=O)[nH]c4c3)cc2)cc1	none
Cc1cccnc1NC(=O)CCC(=O)c1cccs1	none
CCOC(=O)C1=C(COC(=O)c2cc([N+](=O)[O-])ccc2Cl)NC(=O)NC1C (stereo not drawn)	TDP1 cell noCPT inconclusive
COc1ccc(/C=N/N(CCC(=O)NC(C)(C)C)C2=NS(=O)(=O)c3ccccc32)cc1	TDP1 cell noCPT 20.6µM, TDP1 cell CPT 20.6µM
Cc1ccc(C)c(OCCn2cc(C(=O)O)c3ccccc32)c1	none
Nc1c(C(=O)CSc2n[nH]c(-c3ccccc3)n2)c(=O)[nH]c(=O)n1C1CC1	none
CCOC(=O)C1(CCCc2ccccc2)CCN(C(=O)COC)CC1	HT1080-NT tox inconclusive, TDP1 cell CPT inconclusive
C=CCC[C@H](Cc1ccc(F)cc1)C(=O)OC[C@H](Cc1c[nH]c2ccccc12)NC(=O)[C@H](CC=C)CC(=O)NCCO	TDP1 cell noCPT 18µM, TDP1 cell CPT inconclusive, TGFb SMAD3 inh inconclusive
N/C(=N\OC(=O)c1ccccc1)c1ccccn1	HT1080 IDH1KD tx inconclusive, HT1080-NT tox inconclusive
COc1cc(O)c(C(CC(=O)N2CCN(c3ccccc3)CC2)c2ccc(N(C)C)cc2)c(OC)c1 (stereo not drawn)	TDP1 cell CPT 23.1µM, TGFb SMAD3 inh inconclusive
O=c1[nH]nc(Cc2ccccc2)c2ccccc12	TDP1 cell CPT 7.3µM
O=C(N/N=C/c1cccc(F)c1)c1c(O)c2ccccc2[nH]c1=O	TDP1 cell noCPT 2.3µM, TDP1 cell CPT 2.3µM
C[C@]12c3[nH]c4ccccc4c3CCN1C(=O)C(CC(=O)NCC13CC4CC(CC(C4)C1)C3)C[C@@H]2C(=O)N1CCCCC1 (stereo partly drawn)	HT1080 IDH1KD tx inconclusive, HT1080-NT tox inconclusive, TDP1 cell noCPT 26µM, TDP1 cell CPT 21µM, TGFb SMAD3 inh inconclusive
COc1ccc(C(=O)C2CCCN(C(=O)c3ccccc3C(C)=O)C2)cc1F (stereo not drawn)	TDP1 cell noCPT inconclusive, TDP1 cell CPT inconclusive
Cc1cc(C)n(-c2nc3ccccc3nc2N2CCN(S(=O)(=O)c3ccc(F)c(C)c3)CC2)n1	TDP1 cell noCPT inconclusive, TDP1 cell CPT 23µM
Cc1cc2c(cc1S(=O)(=O)N(CCN(C)C)Cc1ccco1)OCC(=O)N2	none (no result: HT1080 IDH1KD tx, HT1080-NT tox)
O=c1c(NCc2ccccc2Cl)nccn1-c1ccccc1	none (no result: HT1080 IDH1KD tx, HT1080-NT tox)
Cc1cc(Cl)ccc1NC(=S)NCCC(c1ccccc1)c1ccccc1	HT1080 IDH1KD tx inconclusive, HT1080-NT tox inconclusive, TDP1 cell noCPT 16µM, TDP1 cell CPT 16µM, TGFb SMAD3 inh inconclusive
CCC(CN)CC(C)CCNCC(O)CNCC(C)CC(CC)CN (stereo not drawn)	none (no result: HT1080 IDH1KD tx, HT1080-NT tox, HepG2 viability, TGFb SMAD3 inh)
Cc1cc(Cl)ccc1NC(=S)NCc1ccc(S(N)(=O)=O)cc1	TDP1 cell CPT inconclusive
CCOC(=O)[C@]12CCCC=C1N(Cc1ccc(Cl)cc1Cl)C(=O)[C@H](CC(=O)N1CCN(C(=O)c3ccco3)CC1)C2	HT1080 IDH1KD tx inconclusive, TDP1 cell noCPT 16µM, TDP1 cell CPT inconclusive (no result: HepG2 viability, TGFb SMAD3 inh)
Cc1ccc2nc(N(CCCN(C)C)C(=O)c3ccc(S(=O)(=O)N4CCOCC4)cc3)sc2c1	none
CCC(=O)OCCNc1cc(Sc2nc3ccccc3[nH]2)c2nonc2c1[N+](=O)[O-]	HT1080 IDH1KD tx inconclusive, HT1080-NT tox inconclusive, TDP1 cell noCPT 2.9µM, TDP1 cell CPT 2.3µM
CCCCC(=O)N1CCc2cc(OC)c(OC)cc2C1COc1ccc(C(=O)OCC)cc1 (stereo not drawn)	TDP1 cell noCPT 18.4µM, TDP1 cell CPT inconclusive (no result: HT1080 IDH1KD tx, HT1080-NT tox)
Cc1ccc(C)c(NC(=O)c2cnc3sc(N4CCOCC4)nn3c2=O)c1	none (no result: HT1080 IDH1KD tx, HT1080-NT tox)
CSC1=NC(C)(C)C=C(/C=C/c2c(Cl)cccc2Cl)N1	HT1080 IDH1KD tx inconclusive
COc1ccc(-c2oc3ccccc3c2C(=O)Oc2ccccc2)cc1	TDP1 cell noCPT inconclusive

From PubChem BioAssay
